# Sampled rows, rich in hits. Any-hit rate of the full collection: about 7.7%.
# HCMV antiviral: inhibitors of human cytomegalovirus; HFF cells, HCMV-luciferase reporter, 72 h; stronger effect = lower value; activity change, negative = inhibition, % at 57.5 µM; 4.5% of 410,000 active; in the data active = activity change below about -60%; inconclusive = no clear call, values can overlap the other calls; inactive = above about -39%
#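 Screen run at 2 compound doses on HFFs infected with reporter HCMV, MOI 1 PFU/cell. Luciferase activity from cell lysates at 72 h post infection gave inhibition relative to buffer-only and Salinomycin wells.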
# FBPA Giardia inh: inhibitors of Giardia lamblia fructose-1,6-bisphosphate aldolase | A8B2U2 | purified Giardia FBPA | Potency, µM (titrated, usually from 59.6 µM), for the others: at the highest dose activity, negative = inhibition, hits mostly inhibitors | 0.71% of 290,000 active; also: potency is read from the fitted curve at half-maximal effect; nearly all actives have a fitted effect of over 55% in size
# Target sequence (A8B2U2 whole entry, looked up): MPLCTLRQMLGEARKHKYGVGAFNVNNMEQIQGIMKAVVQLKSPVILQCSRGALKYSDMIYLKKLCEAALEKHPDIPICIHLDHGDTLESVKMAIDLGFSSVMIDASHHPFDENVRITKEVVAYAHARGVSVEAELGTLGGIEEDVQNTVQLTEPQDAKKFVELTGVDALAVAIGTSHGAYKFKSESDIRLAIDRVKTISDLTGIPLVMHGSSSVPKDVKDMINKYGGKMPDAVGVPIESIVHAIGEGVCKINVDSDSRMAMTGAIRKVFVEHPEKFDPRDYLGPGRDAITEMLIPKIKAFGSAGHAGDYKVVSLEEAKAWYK
#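 40 nM FBPA preincubated 10 min at RT with compound (up to 57.5 uM final), then substrate plus GAPDH/TPI/NAD/arsenate coupling and diaphorase/resazurin added. Fluorescence read after 20 min at RT, 525/598 nm.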
# TbPYK inhibitor: blocks Trypanosoma brucei pyruvate kinase; Q57TT1; TbPYK enzyme, Kinase-Glo Plus ATP luminescence, 45 min; Potency, µM (top dose mostly 76.8 µM), for inactives: at the highest dose activity, negative = inhibition, usual class: inhibitors; 0.12% of 410,000 active; also: potency is read from the fitted curve at half-maximal effect; nearly all actives have a fitted effect of over 50% in size
#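 Quantitative HTS: titrated library compounds versus trypanosomal pyruvate kinase in TEA buffer (pH 7.2) containing KCl, MgCl2, BSA and Tween-20. Reactions were initiated with ADP, 130 uM final. Kinase-Glo Plus luminescence was read after 45 min at RT.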
# FMDV antiviral: blocks foot and mouth disease virus. FMDV antiviral cell-based qHTS. AID 1159524. Potency, µM (titrated, usually from 57.9 µM), without a hit: at the highest dose activity change, negative = inhibition, actives largely listed as inhibitors. 1.2% of 410,000 active; calls by dose curve; tested in HEK293T cells; also: read-out not given here; potency is read from the fitted curve at half-maximal effect; nearly all actives have a fitted effect of over 45% in size
# RE007 growth inh: less growth of the S. pombe RE007 Vpr strain. S. pombe RE007 Vpr strain, BacTiter-Glo ATP luminescence, 24 h. Potency, µM (doses to about 92.2 µM), for the others: at the highest dose activity change, negative = less growth, actives largely listed as inhibitors. 0.21% of 360,000 active; active = well fitted falling curve with a large enough effect; inconclusive = small, poorly fitted or top-dose-only effect; inactive = no such curve, though single readings can be large or run the other way; also: potency is read from the fitted curve at half-maximal effect; nearly all actives have a fitted effect of over 50% in size
#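 Fission yeast strain RE007, carrying one chromosomally integrated HIV-1 vpr copy, was seeded at OD 0.01 in PMG+AL medium with 23 nL pinned compound. After 24 h at 30 °C and 99% humidity, viability was read by BacTiter-Glo luminescence.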
# Sm TGR inh: blocks Schistosoma mansoni thioredoxin glutathione reductase. 3% of 360,000 active. purified TGR, DTNB reduction, TNB absorbance 405 nm. Potency, µM (doses to about 114 µM), for the others: top-dose activity change, negative = inhibition, most hits filed as inhibitors; also: potency is read from the fitted curve at half-maximal effect; nearly all actives have a fitted effect of over 60% in size
#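 Kinetic colorimetric format: TGR-catalysed, NADPH-driven DTNB reduction monitored via TNB absorbance. Enzyme dispensed at 20 nM; compound exposure 15 min at room temperature before reaction start.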
# An asterisk follows results filed as active; ? = inconclusive; . = no result shown; [ ] = another dose, or the depositor's remark. Unless noted, calls follow the shape of the dose curve; as a rule, active = well fitted curve in the direction sought with a large enough effect; inconclusive = small, poorly fitted or top-dose-only effect, or another doubt; inactive = no such curve, though single readings can be large; an effect the other way counts as inactive or inconclusive. % is scaled to controls: 0 for no effect and ±100 for the full control effect.
SMILES,HCMV antiviral,FBPA Giardia inh,TbPYK inhibitor,FMDV antiviral,RE007 growth inh,Sm TGR inh
CSc1ccccc1C(=O)Nc1ccc2c(c1)OCCO2,46,-2%,4%,12%,?,3%
O=C(CCN1C(=O)COc2ccccc21)N1CCN(c2ccccc2)CC1,3,5%,-1%,-7%,6%,2%
Cc1ccc(-c2nnc(Nc3ccc(O)cc3)c3ccccc23)cc1S(=O)(=O)N1CCCCC1,-90*,.,2%,-7%,.,-8%
CCOC(=O)c1c(-c2ccc(-c3ccccc3)cc2)csc1NC(=O)CNCCN(C)C,-100*,?,0%,-29%,3%,-28%
COc1ccc(C2C(C#N)=C(N)Oc3c2ccc2cccnc32)cc1OC (stereo not given),-101*,-4%,22%,3%,14%,.
CCOC(=O)c1cccc(Nc2ncnc3ccccc23)c1,3,5%,-4%,40µM*,2%,5%
O=S(c1ccc2ccccc2c1)c1cnns1 (stereo not given),-68*,0%,3%,?,0%,-45%
Cc1ccc2c(c1)[C@H]1[C@H](CO2)[C@H](c2ccccc2)[C@]2(C)C(=O)Nc3ccc(Cl)cc3C(=O)N12,-33,.,2%,-23%,18%,.
Cc1cc(N/N=C/c2cccc(Cl)c2)nc(NCc2ccccc2)n1,-2,1%,7%,-21%,-7%,-13%
COc1ccc(/C=C2\SC(=O)N(CCCC(=O)Nc3cc(Cl)ccc3C(=O)O)C2=O)cc1,-93*,.,-11%,0.28µM*,-1%,.
O=C(CSc1ccc(-c2ccco2)nn1)NCc1ccccc1,19,1%,4%,-15%,-12%,35µM*
CCc1ccc(NC(=O)C2CCC(CNS(=O)(=O)c3cccs3)CC2)cc1 (stereo not given),-2,.,0%,16%,.,1%
O=C(c1cn(-c2ccccc2)nc1-c1ccc(Br)cc1)N1CCOCC1,?,5%,-7%,-10%,.,2%
COc1ccc(NCc2cccn2-c2nnc(N3CCOCC3)s2)cc1OC,8,.,-8%,-11%,.,32µM*
O=C(O)CCCN1C(=O)/C(=C\C(Cl)=C\c2ccccc2)SC1=S,-99*,-6%,2%,?,10%,-13%
CCOC(=O)/C=C/[C@@H](CC(C)C)NC(=O)C(F)(F)F,-4,.,.,.,.,.
CCCCN(C)C(=O)c1ccc2c(=O)n3nc(Nc4cc(C)ccc4C)sc3nc2c1,-32,.,-4%,-22%,.,-2%
CNS(=O)(=O)/C=C/c1ccccc1,-72*,2%,5%,13%,-1%,-3%
CCOC(=O)c1cnn2c(C(F)(F)F)cc(-c3ccc(Br)cc3)nc12,1,.,-7%,0%,.,40µM*
C[C@]12C(=O)N(c3cccc(F)c3)C(=O)N1[C@@H]1c3ccccc3OC[C@@H]1[C@H]2c1ccccc1,-86*,-4%,-2%,-6%,-6%,-1%
O=C(N/N=C/C=C/c1ccco1)C(O)c1ccccc1 (stereo not given),-18,.,-2%,52%,3%,.
Cc1cccc(NC(=O)c2sc3nc4c(cc3c2N)CN(C(C)C)CC4)c1,-34,.,-14%,?,.,-5%
COc1ccc(CNC(=O)c2ccc(-c3nc(CSc4ccc(C)cc4)c(C)o3)cc2)c(OC)c1,12,.,-1%,-25%,.,-6%
CC(C)c1c(C(=O)NCC(C)(C)N2CCOCC2)cnn1-c1nccc(-c2ccccc2F)n1,.,.,.,0%,.,.
Cc1sc(N/N=C/c2cccnc2)nc1-c1ccccc1,-65*,-8%,2%,?,2%,?
Cc1cccc(C)c1N=CN1c2ccccc2-n2cccc2C1c1ccccc1 (stereo not given),-4,.,.,.,.,.
CCOC(=O)c1cnc2c(C)c(Cl)ccc2c1Nc1ccc(N2CCOCC2)cc1,3,.,-10%,-25%,.,6%
Oc1ccc(C=NNc2ccccn2)c(O)c1,-99*,.,-8%,11%,-24%,.
CCOc1ccc(NC(=O)NCCCn2c(C)nc3cc(C)c(C)cc32)cc1,-22,0%,-1%,-22%,12%,14%
Cc1noc(Cn2c(=O)c3ccccc3n(CC(=O)Nc3ccccc3C(F)(F)F)c2=O)n1,-2,.,-1%,6%,.,-7%
